Shown are actives, neighbours in structure and some others; about 31% of the full set was active somewhere.
CYP2C9 inhib: blocks human cytochrome P450 2C9. inhibition, % at 5 µM. CYP2C9 Supersomes, luciferin-H conversion, luminescence. actives 20% (n = 96,000). P11712;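 active = blocking of liver enzyme CYP2C9 beyond about 50% at 5 µM, limit read from the data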
Target sequence (P11712 whole entry, looked up): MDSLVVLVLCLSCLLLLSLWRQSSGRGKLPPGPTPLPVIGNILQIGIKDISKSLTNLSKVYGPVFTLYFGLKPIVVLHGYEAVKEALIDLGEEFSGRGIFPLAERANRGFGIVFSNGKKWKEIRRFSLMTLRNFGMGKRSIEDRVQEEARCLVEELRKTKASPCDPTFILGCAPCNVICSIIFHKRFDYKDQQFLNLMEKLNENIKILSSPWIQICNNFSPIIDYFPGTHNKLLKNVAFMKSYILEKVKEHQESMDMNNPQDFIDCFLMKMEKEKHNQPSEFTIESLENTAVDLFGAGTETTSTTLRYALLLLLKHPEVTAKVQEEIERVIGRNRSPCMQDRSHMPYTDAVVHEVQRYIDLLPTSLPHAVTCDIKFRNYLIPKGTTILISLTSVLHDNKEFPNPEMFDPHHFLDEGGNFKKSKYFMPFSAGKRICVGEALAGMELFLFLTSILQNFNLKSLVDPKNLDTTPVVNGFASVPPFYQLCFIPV
CYP2C9 act: activators of human CYP2C9. recombinant CYP2C9, luciferin-H conversion, luminescence; hits give high values; factor 1 = untreated enzyme, 0 = blocked. activation factor at 5 µM. P11712. actives 1.4% (n = 96,000);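 active = activation factor of 2 or more for CYP2C9 at a 5 µM dose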
CYP2C19 inh: inhibitors of human CYP2C19 | P33261 | CYP2C19 Supersomes, luciferin-H EGE luminescence, 30 min | inhibition, % at 5 µM | actives 21% (n = 96,000);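 active = CYP2C19 inhibition above a set limit at 5 µM in the primary screen, cut at about 50% in these data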
CYP2C19 act: cytochrome P450 2C19 (human) activation | P33261 | recombinant CYP2C19, luciferin-H EGE luminescence; hits give high values; 0 = fully inhibited enzyme, 1 = untreated enzyme | AID 1025 | 96,000 tested, under 10 active | activation factor at 5 µM;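 active = activation factor of at least 2 at 5 µM in the primary screen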
Numbers stand for hits; . = inactive.

SMILES	CYP2C9 inhib	CYP2C9 act	CYP2C19 inh	CYP2C19 act
O=C(NCCCO)c1ccc2[nH]c3ccccc3c2c1	.	.	64	.
C/C(=C\C(=O)Nc1cc(C)on1)c1ccccc1	.	.	.	.
Cc1nc2ccccc2c2c1C(=O)N(C1CCCCCCC1)C2=O	.	.	.	.
O=C(CSc1ccccc1C(=O)O)Nc1cccc(C(=O)O)c1	.	.	.	.
Cc1nc(SCC(=O)NCc2ccccc2)c2oc3ccccc3c2n1	79	.	.	.
CCCn1nnc(NC(=O)c2cccc(OCC(C)C)c2)n1	.	.	.	.
CCn1c(CSc2nc3ccccc3[nH]2)n[nH]c1=S	.	.	55.9	.
CC(C)OC(=O)CSc1nnc(-c2ccccn2)n1C	.	.	.	.
CC(=O)c1c(C)[nH]c(C(=O)COC(=O)CN(C)S(=O)(=O)c2ccc(Cl)cc2)c1C	.	.	.	.
O=C1CC(c2ccc(S(=O)(=O)NCc3ccccc3)cc2)CN1 (stereo not drawn)	.	.	.	.
CCn1c(SCc2nc3ccccc3[nH]2)nnc1-c1ccncc1	.	.	92.8	.
COc1ccc(COc2ccsc2C(=O)Nc2ccc(Cl)c(Cl)c2)cc1	55	.	.	.
Cc1ccc(N2CC(C(=O)NCc3ccccn3)CC2=O)cc1 (stereo not drawn)	.	.	.	.
O=C1C(=C(c2ccccc2)c2ccccc2)Nc2ccccc21	89.1	.	63.6	.
Cc1ccc(C(=O)CSc2cc(C)nc(SCC(=O)c3ccccc3)n2)cc1	73.2	.	.	.
COC1CCCCC1NS(=O)(=O)c1ccc(Cl)cc1 (stereo not drawn)	.	.	94.4	.
CC(C)Sc1nc2c(c(=O)[nH]1)C(c1cccs1)C1=C(CC(C)(C)CC1=O)N2 (stereo not drawn)	68	.	.	.
NC(=O)c1cccc(S(=O)(=O)N2CCCCC2)c1	.	.	.	.
O=C(OCn1nnc2ccccc2c1=O)c1ccc2ncsc2c1	57.1	.	53.3	.
Cc1nn(-c2ccccc2)c(C)c1C(=O)OCC(=O)NC(=O)NC1CCCC1	.	.	.	.
Cc1noc(C)c1C(=O)Nc1ccc2c(c1)CCC2	.	.	.	.
Cc1ccc(C(=O)O)cc1NC(=S)NC(=O)C(c1ccccc1)c1ccccc1	.	.	.	.
O=C(COc1ccc(S(=O)(=O)N2CCCC2)cc1Cl)NCc1ccc2c(c1)OCO2	.	.	.	.
CC/C(=N\NC(=O)c1csc(C)c1C)c1cccs1	.	.	75	.
O=C(COc1ccc(Cl)cc1Cl)N1CCCN(C(=O)COc2ccc(Cl)cc2Cl)CC1	.	.	.	.
SMILES	CYP2C9 inhib	CYP2C9 act	CYP2C19 inh	CYP2C19 act
CC1(C)C(=O)C2(C(=O)NCc3ccccc3)CCC1C2 (stereo not drawn)	.	.	70	.
CN1C(=O)C(C(=O)NC(C)(C)C)C2c3ccccc3OC13CCCCC23 (stereo not drawn)	60	.	58	.
CCOC(=O)C1CCN(Cc2cnc(Oc3ccc(Cl)cc3C)s2)CC1	.	.	.	.
COc1cc(CSc2ncn[nH]2)c(OC)cc1CSc1ncn[nH]1	.	.	62.3	.
CC(C)Oc1ccc(CNC(=S)N/N=C/c2ccc([N+](=O)[O-])cc2)cc1	.	.	.	.
O=c1c2c3n(c(=O)nc2[nH]n1-c1ccccc1)CCCCC3	.	.	.	.
COc1ccc(CCn2c(C)cc3c(c2=O)C(c2ccncc2)C(C#N)=C(N)O3)cc1OC (stereo not drawn)	79	.	83	.
c1ccc(-c2csc(Nc3ccc4c(c3)OCCO4)n2)cc1	.	.	.	.
Cc1ccc(CN(c2ccc(C(=O)NCc3ccccn3)cc2)S(C)(=O)=O)cc1	.	.	.	.
COc1ccc(C(=O)N(Cc2ccccc2)Cc2cc3cc4c(cc3[nH]c2=O)OCCO4)cc1	.	.	.	.
CCOC(=O)CNC(=O)CSc1nc(C)cc(C)c1C#N	.	.	83	.
Cn1c(/C(C#N)=C/Nc2ccccn2)nc2ccccc21	.	.	.	.
O=C(Cn1nnc(-c2cccc(C(F)(F)F)c2)n1)N1CCOCC1	.	3.3	.	.
O=C(O)c1ccc(NS(=O)(=O)/C=C/c2ccccc2)cc1O	55.0	.	.	.
COC(=O)CSc1cc(C(=O)c2nccn2C)c2ccccc2n1	52.2	.	81.7	.
O=C(ON=C1CCN(c2ccc([N+](=O)[O-])cc2)CC1)c1ccccc1	.	.	.	.
COc1ccc2nc(NCCCNC(=O)c3cc(OC)c(OC)c(OC)c3)c(C#N)cc2c1	.	.	.	.
CCOC(=O)C1=C(C)Nc2nnnn2C1c1c[nH]c2ccccc12 (stereo not drawn)	84.0	.	90.2	.
COc1ccc(CNC(=O)C2CCCN(S(=O)(=O)c3c(C)nn(C)c3C)C2)cc1 (stereo not drawn)	.	.	.	.
Cc1cc(C)n(C(=O)c2ccc(C)c(S(=O)(=O)N3CCCCC3)c2)n1	91	.	91	.
CC(NC(=O)CCCCCN1C(=O)c2ccccc2C1=O)c1ccc2c(c1)CCCC2 (stereo not drawn)	92	.	.	.
Cc1ccc2nc(SCC(=O)c3cc(C)n(C)c3C)[nH]c2c1	57	.	.	.
O=C(Nc1ccccc1N1CCCC1)c1ccc(Br)o1	53	.	57	.
N/C(=N\OC(=O)Cc1ccc(Cl)cc1)c1cccnc1	.	.	.	.
CCCC(C(=O)NCc1ccco1)N(C(=O)CNS(=O)(=O)c1ccc(Cl)cc1)C1CCCC1 (stereo not drawn)	80	.	92	.
SMILES	CYP2C9 inhib	CYP2C9 act	CYP2C19 inh	CYP2C19 act
Cc1ccc(C(C)C)c(OCCn2c(=O)oc3ccccc32)c1	82	.	92	.
CCOc1cccc(C(=O)Nc2ccc(N3CCN(S(C)(=O)=O)CC3)cc2)c1	52.7	.	.	.
CCOC(=O)c1c(-c2ccc(C)o2)csc1N	.	.	58.8	.
O=C(c1ccncc1)N1CCN(c2cccc(C(F)(F)F)c2)CC1	92.1	.	100.3	.
CC1CCc2cc(F)ccc2N1C(=O)CSc1nnc2c(n1)[nH]c1ccc(F)cc12 (stereo not drawn)	57	.	77	.
COC(=O)c1ccc(N2CCC(c3cc(-c4ccc(OC)cc4)n[nH]3)CC2)c([N+](=O)[O-])c1	.	.	.	.
O=C(NCCCN1CCOCC1)C(C(=O)c1ccccc1)n1ccccc1=O (stereo not drawn)	.	.	.	.
CCn1c(=O)c(C(=O)NCc2cccnc2)c(O)c2ccccc21	72	.	.	.
N#Cc1nc(COc2cccc(Cl)c2)oc1NCc1ccncc1	99.7	.	100.0	.
Cc1nn(Cc2ccc(Cl)cc2)c(C)c1NC(=O)C1CC=CCC1C(=O)O (stereo not drawn)	.	.	.	.
Cc1ccccc1-c1c(C)oc2cc(O)ccc2c1=O	.	2.2	.	.
C=CCn1c(-c2cccn(Cc3ccc(Cl)cc3Cl)c2=O)n[nH]c1=S	.	.	80	.
